Several values for one entry are separate records, joined by “and”; a condition that tells them apart may be missing. Identical values can stand only once. Records with an inconclusive call do not appear. Values without a mark were called inactive. Calls follow the shape of the dose curve; as a rule, active = well fitted activation curve with a large enough effect in the signal ratio, with a control signal flat (not every such curve was filed as active); inconclusive = small, poorly fitted or top-dose-only effect, or effect the other way, or a change in a side signal; inactive = flat fitted curve, though single readings scatter; the % refers to the signal ratio.

A short description of this test: qHTS Assay for Identification of Small Molecule Agonists for Hypoxia Response Element Signaling Pathway (AID 914). Also: % of control where 0% means no effect. Particulars: ME-180 (cervical carcinoma) HRE-bla reporter, beta-lactamase ratio, CoCl2, 17 h; hits give high values. The method in brief: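 HRE-bla ME-180 cells, overnight plating in Opti-MEM with 0.5% dialyzed FBS; cpd titration + EC50 CoCl2, 17 h, 37 degrees Celsius; CCF4 2.5 h RT; 460/530 nm ratio; AC50.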
(In general: qHTS replaces the single test concentration by a dilution series.)
As for `C/C(CCN1CCCCc2nc(C)c(C)cc21)=N\OC[C@@H](C)[C@H](OCc1ccccc1)C(C)C`, the activation is 5.09%.
For the compound `CO[C@H]1COC(=O)C/C=C\[C@@H](C)COC(=O)[C@@H](OCc2ccccc2)/C=C\[C@@H]1C`, the activation was -3.25%.
The result for `C/C(CCN1CCc2nc(-c3ccccc3)c(-c3ccccc3)cc2C1)=N\O[C@@H](C)c1cc(-c2c(C)cc(C)cc2C)no1` reads 20.9%; that for `CCN1C(=O)[C@H]2[C@H]3[C@H](O)[C@H](O)C/C(=N/O[C@@H](C)c4cn([C@H](CO)Cc5ccccc5)nn4)[C@@H]3CC[C@@H]2C1=O`, 1.7%.
For `CC(C)C(=O)N[C@@H]1CCCN1C(=O)/C=C\c1ccccc1`, the activation was 12.7%.
The result for `C#CCCCO/N=C1/C[C@@H](O)[C@@H](O)[C@@H]2[C@@H]3C(=O)N(C4CCCCC4)C(=O)[C@H]3CC[C@H]12` reads 7.1%; that for `CC(C)=CCC/C(C)=C/CO/N=C1/[C@H]2O[C@@H]2[C@@H](O)[C@H]2[C@H]1CCn1c(=O)n(Cc3cc4c(cc3Cl)OCO4)c(=O)n12`, 3.23%; that for `COc1ccc(-c2ccc3c(n2)CCCN3C[C@H](O)CN2CCCc3nc(-c4ccc(Br)cc4)ccc32)cc1`, 17.4% and 18.3%.
Under `C/C(CCC(=O)OC[C@@H]1O[C@H](C#Cc2ccccc2)C=C[C@@H]1Oc1ccc(C)cc1)=N/OC[C@@H](C)[C@H](OCc1ccccc1)C(C)C` stands 14.9%.
The result for `COc1ccc(COC(=O)N/N=C2/C[C@@H](O)[C@@H](O)[C@@H]3[C@@H]4C(=O)N(c5cccc(Oc6ccccc6)c5)C(=O)[C@H]4CC[C@@H]23)cc1` reads -7.26%; that for `CCCNC(=O)OC[C@@H]1O[C@H](CCON=C(C)C)C=C[C@@H]1Oc1ccc(OC)cc1`, -3.17%.
Turning to `CCc1cc2c(nc1CC)CCN(CC/C(C)=N/OC[C@@H](O)[C@@H]1O[C@@H]3OC(C)(C)O[C@@H]3[C@H]1O)C2`, the activation was -8.78%.
